ClpP mod = qHTS Assay for Activators of ClpP | ATP-dependent Clp protease proteolytic subunit (Bacillus subtilis (strain 168)), P80244 | purified B. subtilis ClpP, FRET peptide cleavage, 20 min | Potency, µM (highest dose often 57.5 µM), for inactives: at the highest dose activity change, negative = active | 340,000 tested, 1.9% active; active = well fitted falling curve with a large enough effect; inconclusive = small, poorly fitted or top-dose-only effect; inactive = no such curve, though single readings can be large or run the other way; also: the source files actives as falling curves though it sought activators and does not explain the sign; nearly all actives have a fitted effect of over 65% in size
Target sequence (P80244 whole entry, looked up): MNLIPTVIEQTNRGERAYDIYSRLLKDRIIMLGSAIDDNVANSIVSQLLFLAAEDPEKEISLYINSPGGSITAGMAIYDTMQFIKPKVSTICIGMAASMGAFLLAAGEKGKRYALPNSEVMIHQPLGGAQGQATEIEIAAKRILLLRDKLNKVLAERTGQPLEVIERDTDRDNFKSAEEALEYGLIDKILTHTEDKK
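FRET quenching reversal measured ClpP activation: 10 microg/mL B. subtilis ClpP at pH 8 with the FRET-FV decapeptide, read at 430 nm after 320 nm excitation. The 20-min minus 0-min signal was scaled between DMSO/no-enzyme wells and ADEP (5.8 microM final).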
DT40 TDP1 no CPT = qHTS for Inhibitors of human tyrosyl-DNA phosphodiesterase 1 (TDP1): qHTS in cells in absence of CPT; DT40 Tdp1-/- hTDP1 cells, no CPT, ATP luminescence, 48 h; Potency, µM (doses to about 46.2 µM), inactives show at the top dose activity change, negative = growth inhibition, usual class: inhibitors; 420,000 tested, 15% active; AID 686978, 2013; also: % is scaled to controls: 0 for no effect and ±100 for the full control effect; nearly all actives have a fitted effect of over 55% in size
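Cells were dispensed at 400 per well, compounds added by pin tool, plates incubated ≥48 hr at 37 °C, then CellTiter-Glo added for 30 min at room temperature before luminescence reading. Line: DT40 Tdp1-/- complemented with hTDP1; camptothecin omitted.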
TDP1 inh = qHTS Assay for Inhibitors of Tyrosyl-DNA Phosphodiesterase (TDP1). recombinant TDP1, AlphaScreen DNA substrate cleavage. Tyrosyl-DNA phosphodiesterase 1 (Homo sapiens), Q9NUW8. Potency, µM (doses to about 130 µM), for inactives: at the highest dose activity change, negative = inhibition, usual class: inhibitors. AID 485290, 2010. 350,000 tested, 0.28% active; also: % is scaled to controls: 0 for no effect and ±100 for the full control effect; nearly all actives have a fitted effect of over 40% in size
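Steps: enzyme plus compound, 15 min RT; add biotin/phosphotyrosine-FITC oligonucleotide (15 nM final), react 5 min; add donor/acceptor beads (10 ug/ml final), 10 min; read AlphaScreen. Tdp1 at 1 nM final.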
DT40 TDP1 CPT = qHTS for Inhibitors of human tyrosyl-DNA phosphodiesterase 1 (TDP1): qHTS in cells in presence of CPT. chicken DT40 Tdp1-/-;hTDP1 cells + 20 nM CPT, ATP luminescence, 48 h. Potency, µM (titrated, usually from 46.2 µM), for inactives: top-dose activity change, negative = growth inhibition, usual class: inhibitors. 420,000 tested, 12% active; also: % is scaled to controls: 0 for no effect and ±100 for the full control effect; nearly all actives have a fitted effect of over 55% in size
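Chicken DT40 Tdp1-/- cells stably complemented with human TDP1 were seeded at 400 cells/well in medium containing 20 nM camptothecin, exposed to pin-transferred compounds, and grown at 37 °C for at least 48 hr. Viability was read as ATP luminescence.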
The depositor's hits bear a star; [ ] = dose if it differs, or a comment. This is a sample that favours compounds with a hit; in the whole collection about 17% have one here. Unless noted, calls follow the shape of the dose curve; as a rule, active = well fitted curve in the direction sought with a large enough effect; inconclusive = small, poorly fitted or top-dose-only effect, or another doubt; inactive = no such curve, though single readings can be large; an effect the other way counts as inactive or inconclusive. Potency is read from the fitted curve at half-maximal effect.

What do the screens show for `CCOc1cccc(-c2cc(=O)[nH][nH]2)c1`?
ClpP mod: 14µM*; DT40 TDP1 no CPT: 4%; TDP1 inh: 8%; DT40 TDP1 CPT: -1%

What do the screens show for `O=C(NCc1ccco1)c1cc(-c2ccccc2)c(N2CCOCC2)s1`?
ClpP mod: -6%; DT40 TDP1 no CPT: -11%; TDP1 inh: 9%; DT40 TDP1 CPT: -1%

Results for Cc1cccc(NS(=O)(=O)c2ccc(C(=O)N3CCCCCC3)cc2)c1C ?
DT40 TDP1 no CPT: 23µM*; TDP1 inh: 1%; DT40 TDP1 CPT: inconclusive

How did CC(=O)N1CCC(N(C(=O)Nc2ccc(C)c(C)c2)C2CCCC2)CC1 do in these assays?
ClpP mod: 0%; DT40 TDP1 no CPT: -15%; TDP1 inh: 5%; DT40 TDP1 CPT: -15%

Results for COC(=O)c1scc(-c2ccc(C)cc2)c1S(=O)(=O)N1CCN(c2ccc(C)cc2C)CC1 ?
ClpP mod: 1%; DT40 TDP1 no CPT: 9.2µM*; TDP1 inh: 10%; DT40 TDP1 CPT: 15µM*

How did Cc1ccc(/C=N/N(C)S(=O)(=O)c2ccc(C)cc2)cc1 do in these assays?
ClpP mod: -2%; DT40 TDP1 no CPT: 21µM*; DT40 TDP1 CPT: 23µM*

How did Cc1cc(C)cc(N=c2c([N+](=O)[O-])nn(-c3ccc4c(c3)OCCO4)n2O)c1 do in these assays?
DT40 TDP1 no CPT: 2.9µM*; TDP1 inh: 11%; DT40 TDP1 CPT: 2.6µM*

Results for COc1ccc(C(=O)C2CCCN(Cc3nc4ccccc4nc3C)C2)cc1OC (centres undefined) ?
DT40 TDP1 no CPT: inconclusive; DT40 TDP1 CPT: -23%

What do the screens show for `OCCNc1nc(Nc2cccc(O)c2)nc2ccccc12`?
DT40 TDP1 no CPT: inconclusive; TDP1 inh: 4%; DT40 TDP1 CPT: inconclusive

How did O=C(COC(=O)c1ccc([N+](=O)[O-])s1)Nc1ccccc1 do in these assays?
ClpP mod: -1%; DT40 TDP1 no CPT: -12%; TDP1 inh: 7%; DT40 TDP1 CPT: inconclusive

What do the screens show for `N#Cc1c(-c2cccc(Cl)c2)[nH]c(=S)[nH]c1=O`?
DT40 TDP1 no CPT: -12%; DT40 TDP1 CPT: 6%

What do the screens show for `CCC(C)n1c(NC(=O)c2ccccc2)c(C#N)c2nc3ccccc3nc21` (centres undefined)?
ClpP mod: inconclusive; DT40 TDP1 no CPT: 13µM*; TDP1 inh: -5%; DT40 TDP1 CPT: 18µM*

What do the screens show for `CN1CCCC[C@@H]1CCN1c2ccccc2Sc2ccc(S(C)=O)cc21` (some centres undefined)?
TDP1 inh: 4%

How did CC1(C)CC(=O)C=C(c2ccc(-c3ccc(OC(F)(F)F)cc3)cc2)C1=O do in these assays?
ClpP mod: 1%; DT40 TDP1 no CPT: 10µM*; DT40 TDP1 CPT: 16µM*

What do the screens show for `CC(=O)Oc1ccc(-c2csc(Nc3cccc(C)n3)n2)cc1`?
ClpP mod: 0%; DT40 TDP1 no CPT: inconclusive; TDP1 inh: 4%; DT40 TDP1 CPT: inconclusive

How did Cc1coc2c1c(C)cc1oc(=O)c(CC(=O)NCCCCCC(=O)O)c(C)c12 do in these assays?
DT40 TDP1 no CPT: 0%; DT40 TDP1 CPT: 5%

What do the screens show for `O=S(=O)(O)c1cc(Cl)cc(N=Nc2ccc(O)cc2O)c1O`?
ClpP mod: -1%; DT40 TDP1 no CPT: inconclusive; DT40 TDP1 CPT: -11%

Results for CCO[C@@H]1OC(C(=O)N2CCN(Cc3ccc4c(c3)OCO4)CC2)=C[C@H](c2ccc(C(F)(F)F)cc2)[C@H]1CCCO ?
ClpP mod: 1%; DT40 TDP1 no CPT: 21µM*; TDP1 inh: 6%; DT40 TDP1 CPT: 16µM*

How did CC1(C(=O)Nc2cccc3cccnc23)CCN1Cc1ccc(-c2ccccc2)o1 (centres undefined) do in these assays?
ClpP mod: -13%; DT40 TDP1 no CPT: 18µM*; DT40 TDP1 CPT: 23µM*

How did CCc1cccc(C)c1NC(=S)N(CCCN1CCOCC1)Cc1cccnc1 do in these assays?
DT40 TDP1 no CPT: 0%; TDP1 inh: 1%; DT40 TDP1 CPT: 8%

What do the screens show for `S=c1[nH]nc(-c2ccc(Br)cc2)n1Cc1ccccc1`?
DT40 TDP1 no CPT: inconclusive; TDP1 inh: 6%; DT40 TDP1 CPT: inconclusive

How did O=c1[nH]c2ccccc2nc1/C=C/c1ccc(Cl)cc1 do in these assays?
DT40 TDP1 no CPT: 23µM*; TDP1 inh: 5%; DT40 TDP1 CPT: 13µM*

Results for CC(=O)N1c2ccc(S(=O)(=O)NCCC(=O)Nc3ccc(C)c(Cl)c3)cc2CC1C (centres undefined) ?
ClpP mod: 1%; DT40 TDP1 no CPT: 13µM*; TDP1 inh: 2%; DT40 TDP1 CPT: 15µM*

Results for O=C(/C=C/c1ccc(-c2ccc(F)cc2)o1)N1CCCC1 ?
DT40 TDP1 no CPT: 21µM*; TDP1 inh: 5%; DT40 TDP1 CPT: inconclusive

What do the screens show for `O=C(NC1CCN(Cc2ccccc2)CC1)c1ccccc1NS(=O)(=O)c1ccc(F)c(F)c1`?
ClpP mod: -1%; DT40 TDP1 no CPT: inconclusive; DT40 TDP1 CPT: -30%

Results for OCCNc1nc(-c2cccs2)nc2ccccc12 ?
ClpP mod: -19%; DT40 TDP1 no CPT: -16%; TDP1 inh: 1%; DT40 TDP1 CPT: 11%

What do the screens show for `CCNc1ncc2nc(C)c(=O)n(C)c2n1`?
DT40 TDP1 no CPT: -1%; DT40 TDP1 CPT: -1%

Results for COc1cccc(C(=O)Nc2cccc(C(=O)OCc3cc(=O)n4nc(C5CC5)sc4n3)c2)c1 ?
ClpP mod: -1%; DT40 TDP1 no CPT: 3.7µM*; TDP1 inh: -1%; DT40 TDP1 CPT: inconclusive

How did O=C(COc1ccc2ccccc2c1)NNC(=O)c1cnccn1 do in these assays?
ClpP mod: 1%; DT40 TDP1 no CPT: 23µM*; TDP1 inh: -8%; DT40 TDP1 CPT: 23µM*

What do the screens show for `COCC(=O)n1nc(-c2ccccc2)nc1NCc1ccc(F)cc1`?
ClpP mod: 4%; DT40 TDP1 no CPT: -26%; TDP1 inh: 6%; DT40 TDP1 CPT: 1%

What do the screens show for `CCN(CC)S(=O)(=O)c1ccc(/C=C/C(=O)N(c2ccccn2)C2CCCCC2)cc1`?
DT40 TDP1 no CPT: 12µM*; TDP1 inh: 5%; DT40 TDP1 CPT: inconclusive

What do the screens show for `Cc1ccc(/C=C2/SC(=S)N(CC(=O)Nc3ncc(Cc4ccc(C)cc4)s3)C2=O)cc1`?
ClpP mod: -5%; DT40 TDP1 no CPT: 12µM*; TDP1 inh: 6%; DT40 TDP1 CPT: 23µM*

How did CCCC(=O)Nc1ccc(C(=O)n2nnc3ccccc32)cc1 do in these assays?
ClpP mod: -28%; DT40 TDP1 no CPT: inconclusive; TDP1 inh: 2%; DT40 TDP1 CPT: inconclusive

What do the screens show for `COc1ccc(Br)cc1C(=O)Nc1cccc(-c2nnc(-c3ccco3)o2)c1`?
ClpP mod: -3%; DT40 TDP1 no CPT: inconclusive; DT40 TDP1 CPT: 23µM*

Results for CC(C)(O)C1CC[C@@]2(C)C3CCC4[C@@]5(C)CCCC(C)(C)C5C(O)C[C@]4(C)[C@]3(C)CC[C@@H]12 (some centres undefined) ?
DT40 TDP1 no CPT: -3%; TDP1 inh: -9%[56.1 µM]; DT40 TDP1 CPT: 3%
